The supplement of paper PMC12669032

These compounds were tested on Collinsella aerofaciens (assay: growth AUC relative to DMSO control (median of replicates) (fraction); higher = more growth (less inhibition), active = hit call of the paper). Settings: 20 µM; 24 h;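 active = AUC reduced over 20% with Padj below 0.05 in at least 2 of 3 replicates; inactive = otherwise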.
How it was run: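 Gut bacterial monocultures were grown anaerobically at 37 °C in mGAM from a starting OD600 of 0.05 with 20 µM compound (1% DMSO), in round-bottom 96-well plates under pierced gas-permeable seals, and OD600 was read hourly for 24 h. With the minimum OD set to 0, area under the growth curve was normalised to the plate median of solvent-only wells, or to row and column medians on the industrial chemical plate. Each value is the median of three biological replicates grown on separate days.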

Growth AUC, active:
Oc1c(Cl)cc(Cl)c(Cl)c1Cc1c(O)c(Cl)cc(Cl)c1Cl 0.0126
O.O=C(Nc1ccc(Cl)c(Cl)c1)Nc1cc(Cl)ccc1Oc1ccc(Cl)cc1S(=O)(=O)[O-].[Na+] 0.619

Growth AUC, inactive:
S=C([S-])NCCNC(=S)[S-].[Mn+2] 1
COc1ccc(Cl)c(Cl)c1Cl 1.01
CCCCOC(=O)C(C)Oc1ccc(Oc2ccc(C(F)(F)F)cn2)cc1 (centres undefined) 0.963
CCCCOCN(C(=O)CS(=O)(=O)[O-])c1c(CC)cccc1CC.[Na+] 1.01
CC(C)OC(=O)N[C@H](C(=O)N[C@H](C)c1nc2ccc(F)cc2s1)C(C)C 0.964
COc1ccc(Oc2ccc(NC(=O)N(C)C)cc2)cc1 1
CCCCOCCOC(=O)COc1nc(Cl)c(Cl)cc1Cl 0.977
CCSC(=O)N(CC(C)C)CC(C)C 1.04
C#CC(C)N(C)C(=O)Nc1ccc(Cl)cc1 (centres undefined) 1
O=S(=O)(Oc1ccc(Cl)cc1)c1ccccc1 0.978
CC(C)c1nn(C(=O)NC(C)(C)C)c(=O)n1N 1.05
COC(=O)c1ccc(I)cc1S(=O)(=O)[N-]C(=O)Nc1nc(C)nc(OC)n1.[Na+] 0.977
C=O 1.04
O=C1NCC[n+]2ccccc21.[Br-] 0.97
CCCCOCCOCCOCc1cc2c(cc1CCC)OCO2 0.98
Cc1ccc(C)c(O)c1 1.01
CCNc1nc(N)[nH]c(=O)n1 1.04
O=c1cc(Cl)[nH]nc1-c1ccccc1 0.983
CCNC(=O)[C@@H](C)OC(=O)Nc1ccccc1 1.1
Cc1c(C(=O)c2c[nH]n(C)c2=O)ccc(S(C)(=O)=O)c1C1=NOCC1 0.976
NC(=S)Nc1cccc2ccccc12 0.909
c1cc2ccc3ccc4ccc5cccc6c(c1)c2c3c4c56 0.993
CCc1cccc(CC)c1N(COC)C(=O)CS(=O)(=O)[O-].[Na+] 0.966
CN(C)c1ccc(N=NS(=O)(=O)[O-])cc1.[Na+] 1.02
CCc1cc(C(=O)O)cc(CC)c1C1C(=O)N2CCOCCN2C1=O 1.03
FC(F)(F)C(=NOCC1OCCO1)c1ccc(Cl)cc1 0.976
Cc1nn(C)c(OCC(=O)c2ccccc2)c1C(=O)c1ccc(Cl)cc1Cl 1.01
C=CCO/N=C(\CCC)C1=C([O-])CC(C)(C)C(C(=O)OC)C1=O.[Na+] (centres undefined) 1.03
COC(=O)C(C)Oc1ccc(Cl)cc1Cl (centres undefined) 0.987
COc1cc(OC)nc(NC(=O)NS(=O)(=O)Nc2ccccc2C(=O)C2CC2)n1 0.997
O=C(Nc1ccc(O)cc1-c1ccc(Cl)cc1)c1cccnc1Cl 1.02
S=C([S-])NCCNC(=S)[S-].[Zn+2] 0.992
COC(=O)COc1ccc(Cl)cc1C 1.01
ClC=C(c1ccc(Cl)cc1)c1ccc(Cl)cc1 0.893
CCCOc1nc2ccc(I)cc2c(=O)n1CCC 0.952
C#CCN(C)c1c(C#N)cnn1-c1nn2c(c1Cl)CCCC2 1.02
COC(=O)c1ccccc1S(=O)(=O)NC(=O)Nc1nc(OC(F)F)cc(OC(F)F)n1 0.992
